# From the antibiotic and cytotoxicity screens of Wong et al. (2023)
# Screen size: about 39,000 compounds; about 3,300 (8.5%) were called active. Only a selection was taken, and actives are over-represented in it overall.
# System: HepG2
# Test: cytotoxicity call (relative viability < 0.9)
# Details: 10 µM
row,SMILES,cytotoxicity call
1,CCNC(=O)C=Cc1cccc(Br)c1,active
2,CC(C)CC#Cc1ccc2c(c1)O[C@H](CN(C)C(=O)c1ccccn1)[C@H](C)CN([C@H](C)CO)S2(=O)=O,inactive
3,COc1ccc2c3c(n(c2c1)C)[C@H](CO)N(C[C@]13CCN(CC1)C(=O)Nc1cccc(c1)F)C(=O)CN1CCOCC1,inactive
4,C[C@H](CO)N1C[C@H](C)[C@@H](CN(C)C(=O)Cc2ccccc2)Oc2cc(-c3cncnc3)ccc2S1(=O)=O,inactive
5,O=C(CN1CCOCC1)NCC[C@H]1CC[C@H](NC(=O)c2ccc3c(c2)OCO3)[C@H](CO)O1,inactive
6,CC(C)NC(=O)Nc1ccc2c(c1)C(=O)N([C@H](C)CO)C[C@@H](C)[C@H](CN(C)C(=O)Nc1cccc3ccccc13)OCCCC[C@H](C)O2,inactive
7,C[C@@H]1CCCCO[C@H](CN(C)Cc2ccc(C(F)(F)F)cc2)[C@H](C)CN([C@H](C)CO)C(=O)c2cc(NS(=O)(=O)c3cccs3)ccc2O1,active
8,C[C@@H]1CCCCO[C@H](CN(C)Cc2ccc(C(=O)O)cc2)[C@@H](C)CN([C@@H](C)CO)C(=O)c2cc(NC(=O)Nc3cccc4ccccc34)ccc2O1,inactive
9,O=C(O)C[C@@H]1CC[C@H]2[C@@H](COC[C@@H](O)CN2S(=O)(=O)c2ccc(F)cc2)O1,inactive
10,COc1ccc(NC(=O)Nc2ccc3c(c2)CC(=O)N([C@H](C)CO)C[C@H](C)[C@H](CN(C)Cc2ccc(Oc4ccccc4)cc2)O3)cc1,active
11,O=C(C[C@@H]1CC[C@H](NS(=O)(=O)c2ccc(F)cc2)[C@H](CO)O1)N1CCC(Cc2ccccc2)CC1,inactive
12,C[C@@H]1CN([C@@H](C)CO)C(=O)Cc2cc(NC(=O)Nc3cccc4ccccc34)ccc2O[C@@H]1CN(C)CC1CCCCC1,active
13,COc1ccccc1CNC(=O)C[C@@H]1C[C@H]2c3cc(NC(=O)C4CCOCC4)ccc3O[C@H]2[C@H](CO)O1,inactive
14,C[C@@H]1CN([C@@H](C)CO)C(=O)Cc2cc(NC(=O)Nc3ccc(C(F)(F)F)cc3)ccc2O[C@@H]1CN(C)C(=O)Nc1ccc2c(c1)OCO2,active
15,Cc1noc(C)c1NC(=O)Nc1ccc2c(c1)C(=O)N([C@@H](C)CO)C[C@@H](C)[C@H](CN(C)Cc1ccccc1)OCCCC[C@H](C)O2,inactive
16,C[C@H]1CN([C@@H](C)CO)C(=O)Cc2cc(NC(=O)CCCCCC(=O)Nc3ccccc3N)ccc2O[C@H]1CN(C)C(=O)Nc1cccc2ccccc12,inactive
17,C[C@@H]1CN([C@@H](C)CO)C(=O)c2cccc(NS(=O)(=O)c3cn(C)cn3)c2O[C@H]1CN(C)Cc1ccncc1,inactive
18,C[C@@H]1CCCCO[C@H](CN(C)S(=O)(=O)c2ccc(Cl)cc2)[C@H](C)CN([C@@H](C)CO)C(=O)c2cc(NS(=O)(=O)c3ccccc3)ccc2O1,inactive
19,O=C(N/N=C/c1ccc(B(O)O)cc1)c1ccccc1O,inactive
20,Cc1cc(C=Cc2ccc3cc(N(C)C)ccc3[n+]2C)c(C)n1-c1ccccc1.O=C([O-])c1cc2ccccc2c(Cc2c(O)c(C(=O)O)cc3ccccc23)c1O,active
21,C[C@H](CO)N1C[C@H](C)[C@H](CN(C)S(=O)(=O)c2ccc(Cl)cc2)OCCCC[C@H](C)Oc2ccc(NC(=O)Nc3ccc(C(F)(F)F)cc3)cc2C1=O,active
22,C[C@H]1CN([C@@H](C)CO)C(=O)c2cc(NS(=O)(=O)c3cn(C)cn3)ccc2O[C@H]1CN(C)C(=O)Nc1ccc2c(c1)OCO2,inactive
23,COc1ccccc1[C@@H](NC(=O)C1CCN(Cc2ccc(Oc3ccccc3)cc2)CC1)c1ccccn1,inactive
24,C[C@@H]1CCCCO[C@@H](CN(C)C(=O)Nc2ccc(F)cc2)[C@H](C)CN([C@@H](C)CO)C(=O)c2cc(NC(=O)Nc3ccc(F)cc3)ccc2O1,inactive
25,NCc1csc2c1CCCC2,inactive

row,SMILES,cytotoxicity call
1,C[C@H]1CN([C@@H](C)CO)C(=O)c2cc(NS(=O)(=O)c3ccccc3)ccc2O[C@H]1CN(C)Cc1ccc(-c2ccccc2)cc1,inactive
2,COc1ccc(CN(C)C[C@H]2OCCCC[C@@H](C)Oc3ccc(NC(=O)c4ccncc4)cc3C(=O)N([C@H](C)CO)C[C@@H]2C)cc1,inactive
3,CCNC(=O)C[C@H]1CC[C@H]2[C@@H](COC[C@H](O)CN2C(=O)Nc2c(C)noc2C)O1,inactive
4,C[C@H](CO)N1C[C@H](C)[C@@H](CN(C)Cc2ccc(Oc3ccccc3)cc2)Oc2ccc(NC(=O)CCC(F)(F)F)cc2C1=O,inactive
5,C[C@@H]1CN([C@H](C)CO)C(=O)c2cc(NS(=O)(=O)c3ccc(F)cc3)ccc2O[C@H]1CN(C)S(=O)(=O)c1cn(C)cn1,active
6,CCS(=O)(=O)N1C[C@]2(CCN(CC2)S(=O)(=O)c2cn(cn2)C)c2c([nH]c3cc(ccc23)OC)[C@@H]1CO,inactive
7,C[C@H]1CN([C@@H](C)CO)C(=O)Cc2cc(NS(=O)(=O)c3ccccc3)ccc2O[C@@H]1CN(C)S(=O)(=O)c1cn(C)cn1,inactive
8,OCc1c[nH]c2ccccc12,active
9,C[C@@H]1CN([C@H](C)CO)S(=O)(=O)c2ccc(C#Cc3ccc(F)cc3)cc2O[C@H]1CN(C)S(C)(=O)=O,inactive
10,C[C@@H]1CN([C@H](C)CO)C(=O)c2cc(NC(=O)c3ccncc3)ccc2O[C@H]1CN(C)Cc1ccc(-c2ccccc2)cc1,active
11,C[C@@H]1CN([C@H](C)CO)C(=O)c2cc(NC(=O)C3CCCCC3)ccc2O[C@@H](C)CCCCO[C@H]1CN(C)C(=O)C1CCCCC1,inactive
12,COc1ccc([C@@H]([C@H](Cc2ccccc2)OC(C)=O)N2C[C@@H](NC(=O)C(Cl)(Cl)Cl)[C@@H]3[C@H]([C@@H]2Cc2ccccc2)N(C)O[C@H]3c2ccccc2)cc1,inactive
13,Cc1noc(C)c1NC(=O)Nc1ccc2c(c1)C(=O)N([C@@H](C)CO)C[C@@H](C)[C@@H](CN(C)Cc1ccc3c(c1)OCO3)OCCCC[C@@H](C)O2,inactive
14,CN(CCN)C1CCCCC1,inactive
15,O=C(O)CCC(=O)N1CC(=O)Nc2ccccc21,inactive
16,CCS(=O)(=O)NCC[C@@H]1CC[C@@H](NC(=O)C2CC2)[C@@H](CO)O1,inactive
17,Cc1noc(C)c1NC(=O)N(C)C[C@H]1Oc2ccc(NC(=O)NC(C)C)cc2CC(=O)N([C@H](C)CO)C[C@H]1C,inactive
18,O=C(C[C@@H]1CC[C@@H]2[C@H](COC[C@@H](O)CN2C(=O)c2ccccc2)O1)NCCCN1CCOCC1,inactive
19,CC(C)C[C@H](N)C(=O)N[C@@H](C)C(=O)O,active
20,C[C@@H]1CN([C@@H](C)CO)C(=O)c2cccc(NC(=O)CCCCCC(=O)Nc3ccccc3N)c2O[C@H]1CN(C)Cc1ccc(Cl)c(Cl)c1,inactive
21,COc1ccc(NC(=O)Nc2ccc3c(c2)C(=O)N([C@@H](C)CO)C[C@@H](C)[C@@H](CN(C)S(=O)(=O)c2ccc(F)cc2)OCCCC[C@@H](C)O3)cc1,inactive
22,COc1ccc(S(=O)(=O)N(C)C[C@H]2OCCCC[C@@H](C)Oc3ccc(NC(=O)Nc4ccc(F)cc4)cc3C(=O)N([C@H](C)CO)C[C@@H]2C)cc1,active
23,C[C@H](CO)N1C[C@H](C)[C@@H](CN(C)C(=O)Nc2ccccc2)Oc2ccc(NC(=O)CCN3CCOCC3)cc2CC1=O,inactive
24,C[C@@H]1CN([C@@H](C)CO)S(=O)(=O)c2ccc(C#CC(C)(C)O)cc2O[C@@H]1CN(C)C(=O)C1CCCCC1,inactive
25,C[C@@H]1CN([C@H](C)CO)C(=O)c2cc(NC(=O)c3ccccc3)ccc2O[C@@H](C)CCCCO[C@@H]1CN(C)Cc1ccc(Cl)c(Cl)c1,active

row,SMILES,cytotoxicity call
1,COc1cc2c(cc1OC)CN(CCc1ccc(NC(=O)c3cccc4c(=O)c5cccc(OC)c5[nH]c34)cc1)CC2,inactive
2,C[C@H](CO)N1C[C@H](C)[C@@H](CN(C)Cc2ccc(Cl)c(Cl)c2)Oc2ccc(NC(=O)Cn3cnnn3)cc2C1=O,inactive
3,C[C@H]1CN([C@@H](C)CO)C(=O)c2cccc(NS(=O)(=O)c3ccc(F)cc3)c2O[C@@H]1CN(C)C(=O)Nc1ccc(C(F)(F)F)cc1,inactive
4,C[C@@H]1CN([C@H](C)CO)C(=O)c2cccc(NS(C)(=O)=O)c2O[C@@H]1CN(C)Cc1ccc(C(=O)Nc2ccccc2N)cc1,inactive
5,Cc1[nH]c(=O)[nH]c(=O)c1S(=O)(=O)N1CCC(C(=O)N[C@H](C)c2ccccc2)CC1,inactive
6,COc1ccc(S(=O)(=O)N(C)C[C@H]2OCCCC[C@H](C)Oc3ccc(NC(=O)Nc4ccc(C(F)(F)F)cc4)cc3C(=O)N([C@@H](C)CO)C[C@@H]2C)cc1,inactive
7,C[C@@H]1CN([C@H](C)CO)C(=O)c2cccc(NS(=O)(=O)c3ccccc3)c2O[C@H]1CN(C)Cc1ccc(-c2ccccc2)cc1,inactive
8,CC(C)[C@H]1CC[C@@H](C)C[C@@H]1NC(=O)c1cccc2ccccc12,inactive
9,CCCC#Cc1ccc2c(c1)O[C@@H](CN(C)S(=O)(=O)c1cccc(F)c1)[C@H](C)CN([C@@H](C)CO)S2(=O)=O,inactive
10,COc1ccc(NC(=O)Nc2ccc3c(c2)CC(=O)N([C@@H](C)CO)C[C@H](C)[C@@H](CN(C)C(=O)Nc2ccc(C(F)(F)F)cc2)O3)cc1,inactive
11,C[C@@H]1CN([C@H](C)CO)C(=O)CCCn2nncc2CO[C@H]1CN(C)C(=O)c1cc(-c2ccccc2)on1,inactive
12,C[C@@H]1CN([C@@H](C)CO)C(=O)c2cc(NS(=O)(=O)c3ccc(F)cc3)ccc2O[C@@H](C)CCCCO[C@@H]1CN(C)C(=O)Nc1ccc(F)cc1,inactive
13,O=C(C[C@H]1C=C[C@H](NC(=O)c2cccnc2)[C@@H](CO)O1)NCCN1CCCCC1,active
14,CNC[C@H]1Oc2c(NS(=O)(=O)c3cn(C)cn3)cccc2C(=O)N([C@@H](C)CO)C[C@H]1C,inactive
15,COc1cccc(-c2cn(CC[C@@H]3CC[C@@H](NS(=O)(=O)c4ccccc4Cl)[C@H](CO)O3)nn2)c1,inactive
16,OC[C@H]1O[C@@H](O[C@@H]2[C@@H](O)[C@H](O)[C@H](O[C@@H]3[C@@H](O)[C@H](O)[C@H](O)O[C@@H]3CO)O[C@@H]2CO)[C@@H](O)[C@@H](O)[C@@H]1O,inactive
17,COc1cccc(S(=O)(=O)N2C[C@H](O)COC[C@@H]3O[C@H](CC(=O)NCCCN4CCOCC4)CC[C@H]32)c1,inactive
18,C[C@H](CO)N1C[C@H](C)[C@@H](CN(C)S(=O)(=O)c2ccc(Cl)cc2)Oc2ccc(NS(C)(=O)=O)cc2C1=O,inactive
19,C[C@@H]1CN([C@@H](C)CO)C(=O)Cc2cc(NC(=O)Cc3cn(C)c4ccccc34)ccc2O[C@@H]1CN(C)Cc1ccc(Oc2ccccc2)cc1,active
20,C[C@@H]1CCCCO[C@H](CN(C)Cc2ccccc2)[C@@H](C)CN([C@@H](C)CO)C(=O)c2cc(NC(=O)c3ccccc3)ccc2O1,inactive
21,Cc1noc(C)c1NC(=O)Nc1ccc2c(c1)C(=O)N([C@H](C)CO)C[C@H](C)[C@@H](CN(C)C(=O)Nc1c(C)noc1C)OCCCC[C@@H](C)O2,inactive
22,CCCN(C)C[C@H]1OCCCC[C@H](C)Oc2ccc(NS(C)(=O)=O)cc2C(=O)N([C@H](C)CO)C[C@H]1C,inactive
23,CC1(C)CCC2(C(=O)O)CCC3(C)C(=CCC4C5(C)CCC(O)C(C)(C)C5CCC43C)C2C1 (stereo not drawn),inactive
